Inconclusive results are not listed. A call without a number means that no potency is given here. Active and inactive are the calls of the source. Calls follow the shape of the dose curve; as a rule, active = well fitted cell-killing curve with a large enough effect in the repeat runs; inconclusive = weak or mixed curves, or effect the other way; inactive = flat fitted curve, though single readings scatter.

This experiment can be described thus: cAMP Responsive Elements (CRE) small molecule antagonists, cell-based qHTS assay: qHTS cell viability counter screen (AID 2060913). Also: nearly all actives have a fitted effect of over 40% in size. The following applies: CRE-bla HEK293T viability, CellTiter-Glo luminescence, 5 h; series mostly up to 92.4 µM. An excerpt:
U.S. Tox21 Program National Center for Advancing Translational Sciences [NCATS] Division of Preclinical Innovation [DPI] U.S. Environmental Protection Agency [EPA] National Institutes of Environmental Health Sciences [NIEHS] National Toxicology Program [NTP] U.S. Food and Drug Administration [FDA] Tox21 Assay Overview: CREB (cyclic-AMP Responsive Element Binding Protein) is a cellular transcription factor. It binds to certain DNA sequences called cAMP Responsive Elements (CRE) and regulates the transcription of the genes. […] This cell line can be used to find agonists/antagonists of the cyclic AMP signaling pathway. The activation of the report gene under culture conditions can be detected by fluorescence intensity. This cell line has been used to screen the Tox21 10K compound library to identify agonists that induce oxidative stress. The cytotoxicity of the Tox21 compound library against the CRE-bla cell line was tested in parallel by measuring the cell viability using CellTiter-Glo assay (Promega, Madison, WI) in the same wells.
Tox21 Assay Protocol Summary: CRE-bla Hek 293T cells were suspended in assay medium (DMEM containing 10% dialyzed FBS, 0.1 mM NEAA, 1 mM sodium pyruvate and 25 mM HEPES) and dispensed at 2,000 cells/4 uL /well into 1536-well black wall/clear bottom plates using a Multidrop Combi (ThermoFisher Scientific, Waltham, MA) dispenser. After the assay plates were incubated at 37 C/5% CO2 for 18 hrs, 23 nL of compounds dissolved in DMSO, positive controls or DMSO only was transferred to the assay plate by a pintool workstation (Kalypsys, San Diego, CA), followed by addition of 1 uL of 1.25uM NKH477 (0.25 uM as final concentration) in assay medium using a Flying Reagent Dispenser (Aurora Discovery, San Diego, CA). The plates were incubated at 37 C and 5% CO2 for 3 hrs. Then 1 uL of LiveBLAzer B/G FRET substrate (Invitrogen, Carlsbad, CA) was added to each well using Bioraptr Flying Reagent Dispenser (FRD, Aurora Discovery, San Diego, CA). The plates were incubated at room temperature for 2 h, then fluorescence intensities were measured using an Envision plate reader (PerkinElmer, Shelton, CT) at Excitation 405nm, Emission 460nm and 530nm. The % activity was determined from the ratio of 460nm/530nm. For cell viability readout that measures cytotoxicity, 4 uL /well of CellTiter-Glo reagent was added into the assay plates using Bioraptr FRD. After 30 min incubation at room temperature, the luminescence intensity in the assay plates was measured using a ViewLux (PerkinElmer, Shelton, CT) plate reader.
Background: In qHTS, concentration-response curves come from the screen itself.
Take `COCCOCCOC`: the Potency result is “inactive”.

On to `CN(C)CCN(Cc1cccs1)c1ccccn1`, for which the Potency entry is “inactive”.

`O=C1c2cccc(O)c2C(=O)c2c(O)cc(CO)cc21`: the Potency entry is “inactive”.

As for `CN(C)C(=O)Nc1ccccc1`, the Potency entry was “inactive”.

Regarding `CC(=O)[C@@]1(O)CC[C@H]2[C@@H]3C[C@H](C)C4=CC(=O)C=C[C@]4(C)[C@@]3(F)[C@@H](O)C[C@@]21C`, the Potency entry was “inactive”.

As to `FC1(F)C(F)(F)C(F)(F)C2(F)C(F)(C1(F)F)C(F)(F)C(F)(F)C1(F)C(F)(F)C(F)(F)C(F)(F)C(F)(F)C12F` (stereo not given), the Potency result was “inactive”.

`CSCCC=O`: the Potency result was “inactive”.

For the compound `O=C(O)CCC(=O)OC[C@@H](NC(=O)C(Cl)Cl)[C@H](O)c1ccc([N+](=O)[O-])cc1`, the Potency entry is “inactive”.

As for `CCCCCCOC(=O)C(C)CC` (stereo not given), the Potency result is “inactive”.

Consider `C1=CCC(c2ccccc2)CC1` (stereo not given), for which the Potency entry was “inactive”.

Take `COC(=O)C(C)(C)C`: the Potency result was “inactive”.

`CCOC(=O)Nc1ccc2c(c1)N(C(=O)CCN1CCOCC1)c1ccccc1S2`: the Potency entry was “inactive”.

In the case of `COc1cc(NS(=O)(=O)c2ccc(N)cc2)ncn1`, the Potency entry was “inactive”.

Turning to `COc1ccc(C(=O)/C(Br)=C\C(=O)O)cc1`, the Potency result was “inactive”.

`CCN(CC)CCOc1ccc(Cc2ccccc2)cc1`: the Potency result is “inactive”.

For `O=C(OCc1ccccc1)c1ccccc1`, the Potency entry is “inactive”.

With `Cn1ccnc1`, the Potency entry is “inactive”.

On to `O=C1CCCCCN1`, for which the Potency entry was “inactive”.

Take `Nc1nc2ccc(OC(F)(F)F)cc2s1`: the Potency result is “inactive”.

Take `COC(=O)NN`: the Potency result was “inactive”.

For `O=C(Cl)c1cc(Cl)cc(Cl)c1`, the Potency entry was “inactive”.

`CC/C=C\CCCCO`: the Potency entry is “inactive”.

For the compound `O=C(OCC1CO1)C1CCCCC1C(=O)OCC1CO1` (stereo not given), the Potency entry was “inactive”.

As for `NCCNCCN`, the Potency result is “inactive”.

Turning to `COc1cc(/C=C/c2ccccc2)oc(=O)c1`, the Potency entry was “inactive”.

For `Nc1nnc(-c2ccc([N+](=O)[O-])o2)o1`, the Potency result was “inactive”.

Take `CCCCSCCCC`: the Potency result was “inactive”.

In the case of `CC1=C(/C=C/C(C)=C/C=C/C(C)=C/C(=O)Nc2ccc(O)cc2)C(C)(C)CCC1`, the Potency result was “inactive”.

In the case of `O=c1c2ccccc2nnn1CCl`, the Potency entry was “inactive”.

On to `CCCCC(CC)COS(=O)(=O)O` (stereo not given), for which the Potency entry is “inactive”.

In the case of `CN1C(CCl)Nc2cc(Cl)c(S(N)(=O)=O)cc2S1(=O)=O` (stereo not given), the Potency result is “inactive”.

Consider `CC(=O)OCC(=O)[C@H]1CC[C@H]2[C@@H]3CCC4=CC(=O)CC[C@]4(C)[C@H]3CC[C@]12C`, for which the Potency entry was “inactive”.

`COCCOc1cc2cc(C(=O)NC3CCN(C(C)C)CC3)n(CC(=O)Nc3ccc(Cl)cn3)c2cn1`: the Potency result is “inactive”.

For the compound `CCc1cc(C(N)=S)ccn1`, the Potency entry was “inactive”.

As to `CC(C)C(=O)OCc1ccccc1`, the Potency result was “inactive”.

In the case of `NS(=O)(=O)c1ccccc1Cl`, the Potency entry is “inactive”.

Take `CCO[Si](CCCN)(OCC)OCC`: the Potency result was “inactive”.

Consider `CCN1CCOCC1`, for which the Potency result was “inactive”.

Take `CCCCCCCCNC`: the Potency entry is “inactive”.

Turning to `OCCN1CCNCC1`, the Potency result is “inactive”.
